{"source": "the supplement of paper PMC9023506", "note": "Where a name gives a salt, the structure may show the parent alone."}
{"system": "Danio rerio larvae (5 dpf)", "assay": "excitability to 1-s acoustic pulses, difference vs DMSO (percentage points (treated minus DMSO)); higher = more of the behaviour than the DMSO vehicle control", "conditions": "10 µM; exposure time: 3 h pre-incubation + 3 h imaging", "description": "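5-dpf wild-type zebrafish larvae were imaged in 96-well plates. They were treated with 190 Tocris FDA-approved drugs at 10 µM (1 µl/ml DMSO) for 3 h before and 3 h during imaging at 28.5 °C, 48 larvae per drug. Automated image analysis gave % time moving and optomotor responses. Values are drug group mean minus DMSO vehicle mean (n=844), in percentage points, for 10 behaviours.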"}
{"smiles": "CN[C@H]1CC[C@@H](c2ccc(Cl)c(Cl)c2)c2ccccc21", "note": "[Sertraline hydrochloride]", "excitability to 1-s acoustic pulses": 8.5}
{"smiles": "CCOC(=O)[C@H](CCc1ccccc1)N[C@H]1CCc2ccccc2N(CC(=O)O)C1=O", "note": "[Benazepril hydrochloride]", "excitability to 1-s acoustic pulses": 0.498}
{"smiles": "COc1ccccc1Oc1c(NS(=O)(=O)c2ccc(C(C)(C)C)cc2)nc(-c2ncccn2)nc1OCCO", "note": "[Bosentan]", "excitability to 1-s acoustic pulses": -1.1}
{"smiles": "CCCc1nn(C)c2c(=O)[nH]c(-c3cc(S(=O)(=O)N4CCN(C)CC4)ccc3OCC)nc12", "note": "[Sildenafil citrate]", "excitability to 1-s acoustic pulses": 4.02}
{"smiles": "COCCCOc1cc(C[C@@H](C[C@H](N)[C@@H](O)C[C@H](C(=O)NCC(C)(C)C(N)=O)C(C)C)C(C)C)ccc1OC", "note": "[Aliskiren hemifumarate]", "excitability to 1-s acoustic pulses": 12.2}
{"smiles": "CCN(CC)CCNC(=O)c1c(C)[nH]c(/C=C2\\C(=O)Nc3ccc(F)cc32)c1C", "note": "[Sunitinib malate]", "excitability to 1-s acoustic pulses": 14.4}
{"smiles": "COc1cccc2c1C(=O)c1c(O)c3c(c(O)c1C2=O)C[C@@](O)(C(=O)CO)C[C@@H]3O[C@H]1C[C@H](N)[C@H](O)[C@H](C)O1", "note": "[Doxorubicin hydrochloride]", "excitability to 1-s acoustic pulses": 13.8}
{"smiles": "COc1cc2ncnc(Nc3ccc(F)c(Cl)c3)c2cc1OCCCN1CCOCC1", "note": "[Iressa]", "excitability to 1-s acoustic pulses": 18}
{"smiles": "CN1CCC[C@@H]1CCO[C@](C)(c1ccccc1)c1ccc(Cl)cc1", "note": "[Clemastine fumarate]", "excitability to 1-s acoustic pulses": 15.4}
{"smiles": "CC(C)(C#N)c1cc(Cn2cncn2)cc(C(C)(C)C#N)c1", "note": "[Anastrozole]", "excitability to 1-s acoustic pulses": 3.65}
{"smiles": "CC(C)(C(=O)c1cccnc1)c1cccnc1", "note": "[Metyrapone]", "excitability to 1-s acoustic pulses": 12.2}
{"smiles": "CN/C(=N\\CCSCc1nc[nH]c1C)NC#N", "note": "[Cimetidine]", "excitability to 1-s acoustic pulses": -2.12}
{"smiles": "CCOc1nc2cccc(C(=O)O)c2n1Cc1ccc(-c2ccccc2-c2noc(=O)[nH]2)cc1", "note": "[Azilsartan]", "excitability to 1-s acoustic pulses": -0.616}
{"smiles": "CCc1c2c(nc3ccc(OC(=O)N4CCC(N5CCCCC5)CC4)cc13)-c1cc3c(c(=O)n1C2)COC(=O)[C@]3(O)CC", "excitability to 1-s acoustic pulses": 6.46}
{"smiles": "N#C[C@@H]1C[C@@H]2C[C@@H]2N1C(=O)[C@@H](N)C12CC3CC(CC(O)(C3)C1)C2", "note": "[Saxagliptin hydrochloride]", "excitability to 1-s acoustic pulses": 2.82}
{"smiles": "O=C1CCc2cc(OCCCCc3nnnn3C3CCCCC3)ccc2N1", "note": "[Cilostazol]", "excitability to 1-s acoustic pulses": 6.57}
{"smiles": "CCCCCCCCc1ccc(CCC(N)(CO)CO)cc1", "excitability to 1-s acoustic pulses": 14.4}
{"smiles": "CNC(=O)c1cc(Oc2ccc(NC(=O)Nc3ccc(Cl)c(C(F)(F)F)c3)cc2)ccn1", "note": "[Sorafenib]", "excitability to 1-s acoustic pulses": 14.4}
{"smiles": "NC(=O)OCC(COC(N)=O)c1ccccc1", "note": "[Felbamate]", "excitability to 1-s acoustic pulses": -4.78}
{"smiles": "C#C[C@]1(O)CC[C@H]2[C@@H]3CCC4=CC(=O)CC[C@@H]4[C@H]3CC[C@@]21CC", "note": "[Levonorgestrel]", "excitability to 1-s acoustic pulses": 1.14}
{"smiles": "N#Cc1ccc2[nH]cc(CCCCN3CCN(c4ccc5oc(C(N)=O)cc5c4)CC3)c2c1", "note": "[Vilazodone hydrochloride]", "excitability to 1-s acoustic pulses": 16.8}
{"smiles": "O=C(O)CCCc1ccccc1", "note": "[Sodium 4-Phenylbutyrate]", "excitability to 1-s acoustic pulses": 2.04}
{"smiles": "COc1ccc(Cl)cc1C(=O)NCCc1ccc(S(=O)(=O)NC(=O)NC2CCCCC2)cc1", "note": "[Glibenclamide]", "excitability to 1-s acoustic pulses": -0.0554}
{"smiles": "CCOC(=O)C1=C(C)NC(C)=C(C(=O)OC)C1c1cccc(Cl)c1Cl", "note": "(stereo not given) [Felodipine]", "excitability to 1-s acoustic pulses": -13.3}
{"smiles": "Nc1nc2[nH]cc(CCc3ccc(C(=O)N[C@@H](CCC(=O)O)C(=O)O)cc3)c2c(=O)[nH]1", "note": "[Pemetrexed]", "excitability to 1-s acoustic pulses": 2.29}
{"smiles": "COCCc1ccc(OCC(O)CNC(C)C)cc1", "note": "(stereo not given) [Metoprolol tartrate]", "excitability to 1-s acoustic pulses": -8.67}
{"smiles": "CC(C)OC(=O)C(C)(C)Oc1ccc(C(=O)c2ccc(Cl)cc2)cc1", "note": "[Fenofibrate]", "excitability to 1-s acoustic pulses": 4.84}
{"smiles": "CCC(=O)O[C@]1(C(=O)SCF)[C@H](C)C[C@H]2[C@@H]3C[C@H](F)C4=CC(=O)C=C[C@]4(C)[C@@]3(F)[C@@H](O)C[C@@]21C", "note": "[Fluticasone propionate]", "excitability to 1-s acoustic pulses": 1.18}
{"smiles": "NS(=O)(=O)c1cc(C(=O)O)c(NCc2ccco2)cc1Cl", "note": "[Furosemide]", "excitability to 1-s acoustic pulses": 0.211}
{"smiles": "O=c1n(CCCN2CCN(c3cccc(Cl)c3)CC2)nc2ccccn12", "note": "[Trazodone hydrochloride]", "excitability to 1-s acoustic pulses": 18.6}
{"smiles": "C=CC(=O)N1CCC[C@@H](n2nc(-c3ccc(Oc4ccccc4)cc3)c3c(N)ncnc32)C1", "note": "[Ibrutinib]", "excitability to 1-s acoustic pulses": -2.71}
{"smiles": "CN(C)CCc1c[nH]c2ccc(Cn3cncn3)cc12", "note": "[Rizatriptan benzoate]", "excitability to 1-s acoustic pulses": -3.58}
{"smiles": "Clc1ccc(COC(Cn2ccnc2)c2ccc(Cl)cc2Cl)c(Cl)c1", "note": "(stereo not given) [Miconazole nitrate]", "excitability to 1-s acoustic pulses": -0.632}
{"smiles": "CCCCCOC(=O)Nc1nc(=O)n([C@@H]2O[C@H](C)[C@@H](O)[C@H]2O)cc1F", "note": "[Capecitabine]", "excitability to 1-s acoustic pulses": 4.17}
{"smiles": "CN(C)CCC[C@@]1(c2ccc(F)cc2)OCc2cc(C#N)ccc21", "note": "[Escitalopram oxalate]", "excitability to 1-s acoustic pulses": 14.4}
{"smiles": "CN1CC[C@@H](NC(=O)Nc2ccc(C#N)cc2)C[C@@H]1c1nc2ccccc2[nH]1", "excitability to 1-s acoustic pulses": 7.99}
{"smiles": "Cn1cnc([N+](=O)[O-])c1Sc1ncnc2[nH]cnc12", "note": "[Azathioprine]", "excitability to 1-s acoustic pulses": -0.039}
{"smiles": "C[C@H]1C[C@@H]2[C@H]([C@@H](O)C[C@@]3(C)[C@H]2CC[C@]3(O)C(=O)CO)[C@@]2(C)C=CC(=O)C=C12", "note": "[Methylprednisolone]", "excitability to 1-s acoustic pulses": 0.503}
{"smiles": "CCN(Cc1ccncc1)C(=O)C(CO)c1ccccc1", "note": "(stereo not given) [Tropicamide]", "excitability to 1-s acoustic pulses": 0.232}
{"smiles": "N[C@@H]1[C@H]2CN(c3nc4c(cc3F)c(=O)c(C(=O)O)cn4-c3ccc(F)cc3F)C[C@@H]12", "note": "[Trovafloxacin mesylate]", "excitability to 1-s acoustic pulses": 11.3}
